# Target: CDC34
# Experiment: pooled miR-30 sensor sort-seq; sequence = guide strand
# Conditions: shRNA
# Also: reference of the scale not given here.
row,Sequence,sensor-assay potency score (higher = more potent)
1,ATGATGTCTGTGTACTCCCGAT,-1.21
2,TAGTCGATGGGGAACTTGAGGC,-1.23
3,TTAGGGTGCCACATCTTGGTCA,-0.421
4,TTGCTCTCTTTCCACTTCCTGT,-0.991
5,TCGTAGTAGTCGTCGTAGAAGA,-1.53
6,TAGATCGCCCTCGTCCACCAGT,-0.743
7,TTCCTGTACATCACGGAGGCGT,-0.234
8,TAGGGTGCCACATCTTGGTCAG,0.104
9,TTGGTCAGGAACCGAAAGGCTG,-0.731
10,TTCCACTTCCTGTACATCACGG,-0.553
11,TAGTAGTCGTCGTAGAAGAGGT,-0.785
12,TCCACTTCCTGTACATCACGGA,-0.313
13,TCGTCGTAGAAGAGGTCTGAGC,-1.59
14,TTGAGCTCCAGCAGCAGCGCCT,-0.656
15,TAGTCGTCGTAGAAGAGGTCTG,-0.479
16,TCGTAGAAGAGGTCTGAGCCCT,-0.356
17,ACACTCAGGAGAATGGTCCTGA,0.312
18,TTGGTCTTCACGCAGTACTCGG,-1.15
19,TCCTCGTAGTAGTCGTCGTAGA,-1.72
20,TCGTCCACCAGTGTCACGCGGA,-0.898
21,TCATCGTCCCCGAAGCAGCTGT,-0.635
22,TGGTCTTCACGCAGTACTCGGC,-1.2
23,TGTCTGTGTACTCCCGATCCTT,-1.06
24,TAGAAGAGGTCTGAGCCCTCGT,-0.00353

# Target: CDC42BPB
# Experiment: as above
# Conditions: shRNA
row,Sequence,sensor-assay potency score (higher = more potent)
1,TTTGATTTCTTTATCTCGGTTT,0.716
2,TTTGATTTTGGAAATCTCTTGC,0.44
3,TTATTTCAAAGTCTTCTCGATG,-1.07
4,TTCTGAATCATGCACCTCCTTC,-0.418
5,TTTAATGTCTCTGTGCACGTAA,0.422
6,TAGAGCATCTCATACATGCAGA,-0.774
7,TTGAAGTAGATCAAGCGTGGAG,0.0489
8,TACTATTCTCTTAAGGTCCTAG,-0.0384
9,TTCGATTTCTTCATTTAGCTTT,0.598
10,TTTCACTTCTAGCACATGGGAG,-0.202
11,TCATCTTCAAACATGATCCAAA,-0.68
12,TTTCCTTGGACAACACTGGAGG,-0.765

# Target: CDC42SE1
# Experiment: as above
# Conditions: shRNA
row,Sequence,sensor-assay potency score (higher = more potent)
1,TTCTCTTCTTCTTCGGCTGGGG,-0.102
2,TTGCTCCATGGCCTATCTCGGT,-1.82
3,ATCATGGTCCGGTCAATCCGTC,-1.39
